Measured values as given in PubChem BioAssay AID1460 (National Center for Advancing Translational Sciences (NCATS), 2008).
Among all 270,000 compounds or so, about 5,800 (2.1%) were called active. A call without a number means that no potency is given here. Another 16% or so got no clear call; they are omitted. Only a selection was taken, and actives are over-represented in it overall. Where a structure was tested more than once in an assay, its records may differ in their call. A number with no mark means an inactive call. Calls come from the whole dose curve; as a rule, active = well fitted inhibition curve with a large enough effect; inconclusive = small, poorly fitted or top-dose-only effect; inactive = flat fitted curve, though single readings scatter.
Note: nearly all actives have a fitted effect of over 55% in size.
Potency is the fitted concentration of half-maximal effect.

The compounds below were run against Microtubule-associated protein tau (Homo sapiens) (UniProt P10636) (assay: qHTS for Inhibitors of Tau Fibril Formation, Thioflavin T Binding). Settings: recombinant tau K18 P301L, heparin-induced fibrillization, ThT fluorescence; series mostly up to 57.4 µM.
Chain of Microtubule-associated protein tau (Homo sapiens) (P10636 561-689 P618L limits assumed): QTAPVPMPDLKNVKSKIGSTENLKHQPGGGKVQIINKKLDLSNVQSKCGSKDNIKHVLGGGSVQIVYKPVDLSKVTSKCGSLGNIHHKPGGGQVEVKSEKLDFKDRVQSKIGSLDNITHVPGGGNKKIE
Summary of the method: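 Fibril formation assay: tau K18 P301L at 15 uM with trace Alexa 594 label, heparin inducer 20 uM, pH 7 sodium acetate buffer, 37 C for 6 hr; endpoint ThT signal.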
With `C(=N\N1CCN(c2ccccn2)CC1)/C1=C(N2CCOCC2)C(=C/c2ccccc2)/CC1` the Potency was 11.2 µM (active). In the case of `CCc1ccc(NC(=O)c2cc3c(=O)n(Cc4cccnc4)ccc3nc2C)cc1`, the Potency was “inactive”. With `COc1cc(/C=N\NC(=O)CNC(=O)c2cccc([N+](=O)[O-])c2)ccc1O` the Potency was “inactive”. With `COc1cc(OC)c(NC(=O)Cc2ccc(-n3c(C)nc4cccnc43)cc2)cc1Cl` the Potency was “inactive”. In the case of `CCCCNC(=O)C(=O)c1ccccc1NC(C)=O`, the Potency was “inactive”. `COc1ccccc1CSc1nc2ccccc2[nH]1` was tested, and the Potency was “inactive”. For `O=C(Cc1ccc(F)cc1)N/N=C/c1ccc2c(c1)OCO2`, the Potency was “inactive”. For `COc1cc(CNC(=O)c2cc3n(n2)CCCN(Cc2cccc(F)c2)C3=O)cc(OC)c1OC`, the Potency was “inactive”. `COC(=O)CCCC1=CC2=CC(=O)C(C)(OC(=O)c3cccs3)C(=O)C2=CN1c1ccc(CO)cc1` (stereo not drawn) gave an activity, negative = inhibition of -2.21% [at 11.5 µM]. `COc1ccc(OC)c(CNC(=O)c2c3c(nc4ccccc24)C(=O)N(C2CCCCC2)C3)c1` was tested, and the Potency was “inactive”. In the case of `CCC1S/C(=N/N=C/c2ccco2)NC1=O` (stereo not drawn), the Potency was “inactive”. `CC1=C(C(=O)Nc2ccccc2)C(c2ccco2)C(C#N)=C(SCC(N)=O)N1` (stereo not drawn) was tested, and the Potency was “inactive”. `O=C1Nc2ccc(Br)cc2/C1=N/N=C/C1=C(N2CCOCC2)C(=C\c2ccccc2)/CC1` was tested, and the Potency was 4.47 µM (active). In the case of `Cc1cccc(C)c1Nc1c(-c2ccccc2O)nc2ncccn12`, the Potency was “inactive”. For `CC(=O)NC(Cc1ccccc1)C(=O)NC1CCN(c2ncccc2[N+](=O)[O-])CC1` (stereo not drawn), the Potency was “inactive”. With `COc1ccc(-c2cc(C(=O)NCc3cc(OC)c(OC)c(OC)c3)[nH]n2)cc1` the Potency was “inactive”. Compound `COc1ccc(/C=C/NC(=O)Cc2ccc(OC)c(OC)c2)cc1` has an activity, negative = inhibition of -4.15% [at 11.5 µM]. For `COc1ccc(-c2nc3ccc(C(=O)NCc4ccc(C)cc4)cc3nc2-c2ccc(OC)cc2)cc1`, the Potency was “inactive”. `COc1ccccc1NC(=O)C1=C(C)NC2=C(C(=O)CCC2)C1c1ccc(C)o1` (stereo not drawn) was tested, and the Potency was “inactive”. For `CCOc1ccc(/C(O)=C2\C(=O)C(=O)N(c3ccc(OC)cc3)C2c2ccccc2[N+](=O)[O-])cc1` (stereo not drawn), the Potency was 5.01 µM (active). `Cc1cc(C)c(/C=C2\C(=O)Nc3ccccc32)[nH]1` was tested, and the Potency was 3.16 µM (active). With `CC1(C)CC(CC(=O)O)C(=O)O1` (stereo not drawn) the Potency was “inactive”. With `COc1ccc(-c2nc(Cn3c(=O)cc(C)c4c(C)nn(-c5ccccc5)c43)c(C)o2)c(OC)c1` the Potency was “inactive”. For `CSc1nc(-c2ccc(F)cc2)nc2c1Cc1c(CO)cnc(C)c1O2`, the Potency was “inactive”. For `COC(=O)CCNc1ccc2c(c1)OCCO2`, the Potency was “inactive”. For `COc1cc(/C=N\NC(=O)c2nonc2N)c(OC)cc1Br`, the Potency was “inactive”. `CCOc1cc2[nH]c(=O)n(Cc3ccc(C(=O)NCCN(CC)CC)cc3)c(=O)c2cc1OCC` was tested, and the Potency was “inactive”. `CCOC(=O)C1=C(O)CSC1=Nc1cccc(Cl)c1` was tested, and the Potency was “inactive”. `Oc1ccc(-c2csc(Nc3cccnc3)n2)cc1` was tested, and the Potency was 15.8 µM (active). With `CC(CCO)Nc1nc2c([nH]1)c(=O)n(C)c(=O)n2C` (stereo not drawn) the Potency was “inactive”. In the case of `O=C(NCc1ccccc1)c1ccc2c(c1)nc1n2CCCCC1`, the Potency was “inactive”. In the case of `Cc1ccc(C(=O)Nc2c(C(=O)NC(C)(C)C)oc3ccccc23)cc1`, the Potency was “inactive”. With `Cc1cc2c(cc1S(=O)(=O)CCC(=O)Nc1ccc(OC(F)(F)F)cc1)OCC(=O)N2` the Potency was “inactive”. For `O=C(Nc1c2c(nc3ccccc13)CCCC2)c1ccccc1Br`, the Potency was “inactive”. For `COc1ccc(C2CC(=O)N(Cc3ccccc3C)c3c2c(C)nn3-c2nc(C)cc(C)n2)c(OC)c1` (stereo not drawn), the Potency was “inactive”. In the case of `CCCCN(CC)CCCNC(=O)c1nn(C)c2c1CS(=O)(=O)c1ccccc1-2`, the Potency was “inactive”. For `Cc1cc(C)c(NC(=O)CSc2nc3nccnc3c(=O)n2CCc2c[nH]c3ccccc23)c(C)c1`, the Potency was “inactive”. For `COc1ccccc1OCC(=O)Nc1nnc2n1CCS2`, the Potency was “inactive”. `COc1ccccc1CNC(=O)Cn1nc(C)c2nn(-c3ccc(Cl)cc3)c(C)c2c1=O` was tested, and the Potency was “inactive”. With `c1ccc(-n2nnnc2N2CCOCC2)cc1` the Potency was “inactive”. `Cc1[nH][nH]c(=O)c1C(c1ccc(-c2ccc(Cl)cc2)o1)c1c(C)[nH][nH]c1=O` was tested, and the Potency was 7.08 µM (active). `COc1ccccc1NC(=O)C1=C(C)Nc2nc(SCC(=O)c3ccc(C)cc3)nn2C1c1ccccc1C` (stereo not drawn) was tested, and the Potency was “inactive”. `CC(=O)Nc1ccc(-c2csc(NC=C3C(=O)OC(C)(C)OC3=O)n2)cc1` was tested, and the Potency was “inactive”. For `CCOC(=O)c1c(NC(=O)COc2cc(C)ccc2C(C)C)sc(C)c1C`, the Potency was 25.1 µM (active). In the case of `CN(C)c1ccc(-n2cccc2/C=C2/SC(=Nc3ccc(F)cc3)NC2=O)cc1`, the Potency was “inactive”. With `O=C(O)/C=C/C(=O)NNc1ccc([N+](=O)[O-])cc1` the Potency was 15.8 µM (active). `Cc1cc(NC(=O)c2ccc(-c3ccc(Cl)cc3)o2)cc(-c2nc3ncccc3o2)c1O` was tested, and the Potency was “inactive”. `COc1cc2nc(SCc3ccc(F)cc3)n3nc(CCn4c(C)nc5ccccc54)nc3c2cc1OC` was tested, and the Potency was “inactive”. `Cc1cccc(C(=O)N2CCc3cc(CNC(=O)Cc4ccc(F)cc4)ccc32)c1` was tested, and the Potency was “inactive”. For `CCc1ccc(NC(=O)CSc2nc3c([nH]c4ccccc43)c(=O)n2-c2cccc(OC)c2)cc1`, the Potency was “inactive”. With `CCN(CC)c1ccc2oc(=O)c(C)nc2c1` the Potency was 7.94 µM (active). In the case of `COc1cccc(Cn2c(CNS(=O)(=O)c3ccc(Cl)s3)nc3cccnc32)c1`, the Potency was “inactive”. `CCc1cccc(C)c1Nc1c(-c2ccc(N(C)C)cc2)nc2ncccn12` was tested, and the Potency was 14.1 µM (active). For `CCOC(=O)c1c(C)[nH]c(C)c1S(=O)(=O)N1CCCC(C(=O)NCc2ccccc2Cl)C1` (stereo not drawn), the Potency was “inactive”. In the case of `COc1ccc(CCNC(=O)CCCn2c(=O)c3ccccc3n(Cc3ccc(F)cc3Cl)c2=O)cc1OC`, the Potency was “inactive”. For `CCC(=O)Nc1cccc(-c2nc3cc(C)ccc3o2)c1`, the Potency was “inactive”. For `COC(=O)CCCC1=CC2=CC(=O)C(C)(OC(=O)c3cccs3)C(=O)C2=CN1c1cccc(C#N)c1` (stereo not drawn), the Potency was 31.6 µM (active) and the activity, negative = inhibition was -5.58% [at 11.5 µM]. In the case of `CCS(=O)(=O)N1CCc2cc(C(=O)NCc3ccc(C)cc3)ccc21`, the Potency was “inactive”. In the case of `Nc1nc(SCc2ccccc2Cl)n[nH]1`, the Potency was “inactive”. `Cc1ccc(Cl)cc1NC(=O)CSc1nc2ccccc2nc1Cc1ccccc1` was tested, and the Potency was “inactive”. With `CCOc1ccc(NC(=O)Cn2c(=O)n(CCCC(=O)NCc3ccc4c(c3)OCO4)c(=O)c3ccccc32)cc1` the Potency was “inactive”. With `CCC(Sc1nnc(-c2ccc(OC)cc2)c(-c2ccc(OC)cc2)n1)C(=O)NC1CCCCC1` (stereo not drawn) the Potency was “inactive”. In the case of `CCOc1ccccc1C(=O)NCC(c1ccc(N(C)C)cc1)N1CCCC1` (stereo not drawn), the Potency was “inactive”. `Cc1ccc(/C=N/NC(=O)CSc2ccccn2)o1` was tested, and the Potency was “inactive”. `CCOC(=O)c1c(-c2ccccc2)csc1NC(=S)NC(=O)c1ccccc1` was tested, and the Potency was “inactive”. With `COc1ccccc1N1CCN(c2ccc(=O)n(CC(=O)NCc3ccc(OC(C)C)cc3)n2)CC1` the Potency was “inactive”. In the case of `Cc1oc2cc([N+](=O)[O-])c(O)c([N+](=O)[O-])c2c1C(=O)c1ccc(Br)cc1`, the Potency was 10 µM (active). With `Cc1cc(/C=N/Nc2ccc([N+](=O)[O-])cn2)c(C)n1-c1cccc(C(=O)O)c1` the Potency was 2.82 µM (active). `CN1CCN(c2ccc(S(=O)(=O)Nc3ccccc3)cc2[N+](=O)[O-])CC1` was tested, and the Potency was “inactive”. For `CC(C)(C)c1ccc(NC(=O)NCc2ccco2)cc1`, the Potency was “inactive”. `O=C(Nc1cc(S(=O)(=O)N2CCOCC2)ccc1Cl)c1cc(=O)c2ccccc2o1` was tested, and the Potency was “inactive”. `CCC(=O)N1c2ccccc2CC1C(=O)N1CCN(c2ccccc2F)CC1` (stereo not drawn) was tested, and the Potency was “inactive”. Work on `COC(=O)CCCC1=CC2=CC(=O)C(C)(OC(=O)c3cccs3)C(=O)C2=CN1CC(C)C` (stereo not drawn) yielded an activity, negative = inhibition of -12.7% [at 11.5 µM]. For `CCN1C(=O)/C(=C2/Sc3ccccc3N2CCCS(=O)(=O)O)SC1=S`, the Potency was “inactive”. `COc1ccc(-c2nc3sc(CCNS(=O)(=O)c4ccc(F)c(C)c4)c(C)n3n2)cc1` was tested, and the Potency was “inactive”. `CCOc1ccc(NC(=O)C(=O)NCCc2csc3nc(-c4ccccc4F)nn23)cc1` was tested, and the Potency was “inactive”. `O=C(NC(=S)Nc1cccc2c(O)cccc12)c1cccc(Br)c1` was tested, and the Potency was 12.6 µM (active). With `COCCNC(=O)c1ccccc1NS(=O)(=O)c1ccc(C)c([N+](=O)[O-])c1` the Potency was “inactive”. For `Clc1cccc(N=C2NN=C(c3ccc4c(c3)OCCO4)CS2)c1`, the Potency was 15.8 µM (active). In the case of `CNC(=O)c1ccc(-c2nc(CN3CCc4ccccc43)c(C)o2)cc1`, the Potency was “inactive”. In the case of `O=C1c2ccccc2-c2ncnc3c(N4CCOCC4)cc(N4CCOCC4)c1c23`, the Potency was 8.91 µM (active). With `Cc1ccc(CNC(=O)CSc2c(C)cnc3c2c(=O)n(C)c(=O)n3C)cc1` the Potency was “inactive”. For `O=C1CN(C(=O)Nc2ccccc2C(F)(F)F)C(c2ccccc2)c2c(sc3c2CCCC3)N1` (stereo not drawn), the Potency was “inactive”. `Brc1ccc(CSc2ccc(-c3ccco3)nn2)cc1` was tested, and the Potency was “inactive”. With `CCC(Sc1nc2n[nH]c(C)c2c(=N)n1-c1ccccc1Cl)C(=O)N(CC)CC` (stereo not drawn) the Potency was “inactive”. With `CC(=O)Nc1cccc(/C(C)=N/NC(=O)c2ccccc2Cl)c1` the Potency was “inactive”. With `OCCC#Cc1ccc(CN2CCN(Cc3ccsc3)C(CCO)C2)cc1` (stereo not drawn) the Potency was 11.2 µM (active). For `COc1ccc(-c2nc3scc(CCNS(=O)(=O)c4cc(F)ccc4OC)n3n2)cc1OC`, the Potency was “inactive”. In the case of `COc1ccc(S(=O)(=O)Nc2ccc(O)c(Sc3nc4ccccc4s3)c2)cc1`, the Potency was “inactive”. With `COc1ccccc1CN1CCC(CNC(=O)c2cnn(-c3cccc(Cl)c3)c2C2CCN(C(=O)OC(C)(C)C)CC2)CC1` the Potency was “inactive”. In the case of `CCN(CC)c1ccc2c(Nc3ccccc3)c(C=O)c(=O)oc2c1`, the Potency was “inactive”. `N#CCC(=O)N/N=C/c1ccc(SCC(=O)Nc2ccccc2)o1` was tested, and the Potency was 25.1 µM (active). For `O=C(C1CCC(Cn2c(=O)c3sccc3n(Cc3ccccc3F)c2=O)CC1)N1CCCCC1` (stereo not drawn), the Potency was “inactive”. With `COc1cc(NC(=O)CSc2nc3nc(C)c(Cc4ccc(C)cc4)c(C)n3n2)cc(OC)c1OC` the Potency was “inactive”. In the case of `CCOC(=O)c1cnc2c(C)cc(C)cc2c1Nc1ccc(N2CCOCC2)cc1`, the Potency was 11.2 µM (active). `Cc1ccc2nc(COc3cccc(NC(=O)Nc4ccc(C)c(Cl)c4)c3)cc(=O)n2c1` was tested, and the Potency was “inactive”. `COc1ccc2c(c1OC)C(=O)OC2Nc1nc(-c2ccccc2)cs1` (stereo not drawn) was tested, and the Potency was 17.8 µM (active). With `COc1ccc(/C=C/C(=O)c2cc(Br)ccc(=O)c2O)cc1` the Potency was 4.47 µM (active). `COc1ccc(C2=NN(c3nc4ccccc4s3)C(=O)C2)cc1` was tested, and the Potency was 10 µM (active). In the case of `CN(C)c1ccc(/C=N/Nc2cc(N3CCOCC3)nc(N3CCOCC3)n2)cc1`, the Potency was 7.94 µM (active). In the case of `C(=N/Nc1cc(N2CCOCC2)nc(N2CCOCC2)n1)/c1ccccc1`, the Potency was “inactive”. In the case of `CCC1=Nc2cc(C(=O)NCCCOC(C)C)ccc2Sc2ccc(C)cc21`, the Potency was “inactive”.
